Measured values as given in PubChem BioAssay (Tox21).
Inconclusive results are not listed. The source made the active and inactive calls. Unless noted, calls follow the shape of the dose curve; as a rule, active = well fitted curve in the direction sought with a large enough effect in the repeat runs; inconclusive = weak or mixed curves; inactive = no such curve, though single readings can be large; an effect the other way counts as inactive or inconclusive.

Legend:
[1] = target: Peroxisome proliferator-activated receptor delta (Homo sapiens) (UniProt Q03181); assay: qHTS assay to identify small molecule agonists of the peroxisome proliferator-activated receptor delta (PPARd) signaling pathway (AID 743212; calls by dose curve)
Sequence of Peroxisome proliferator-activated receptor delta (Homo sapiens) (Q03181 whole entry, looked up): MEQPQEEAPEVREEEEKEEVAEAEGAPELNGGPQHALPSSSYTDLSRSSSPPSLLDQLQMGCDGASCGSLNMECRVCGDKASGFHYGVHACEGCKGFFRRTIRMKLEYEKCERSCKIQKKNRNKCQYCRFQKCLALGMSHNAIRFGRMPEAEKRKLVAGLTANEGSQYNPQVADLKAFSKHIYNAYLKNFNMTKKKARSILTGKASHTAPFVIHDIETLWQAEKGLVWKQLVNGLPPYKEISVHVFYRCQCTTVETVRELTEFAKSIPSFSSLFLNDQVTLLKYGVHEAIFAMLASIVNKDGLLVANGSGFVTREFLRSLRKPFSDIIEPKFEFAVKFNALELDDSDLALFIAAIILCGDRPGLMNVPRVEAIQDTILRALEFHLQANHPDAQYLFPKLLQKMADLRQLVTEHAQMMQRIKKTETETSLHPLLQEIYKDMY
Procedure, shortened: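 Tox21 library screened in GeneBLAzer PPARd UAS-bla HEK293H cells. After compound treatment at 37 C, a FRET-based beta-lactamase substrate was applied for 2 h and fluorescence recorded.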

[2] = qHTS assay to identify small molecule antagonists of the peroxisome proliferator-activated receptor delta (PPARd) signaling pathway - cell viability counter screen (AID 743213); also: nearly all actives have a fitted effect of over 50% in size
Procedure, shortened: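 Same-well viability: cells pre-incubated 5 h, dosed with compound plus 300 nM L165041, kept 17 h at 37 C, FRET substrate 2 h RT, then CellTiter-Glo 30 min RT and luminescence.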

[3] = target: Peroxisome proliferator-activated receptor delta (Homo sapiens) (UniProt Q03181); assay: qHTS assay to identify small molecule antagonists of the peroxisome proliferator-activated receptor delta (PPARd) signaling pathway (AID 743215; active = well fitted inhibition curve with a large enough effect in the signal ratio in the repeat runs, not every such curve was filed as active; the % refers to the signal ratio;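 also: cells stimulated with agonist L165041 at 300 nM final during compound exposure; series mostly up to about 62 µM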)
Procedure, shortened: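 Cells: HEK293H with a UAS-driven beta-lactamase reporter responsive to PPARd. Compounds were co-added with L165041 (300 nM, final) and incubated 17 h at 37 C before a 2 h room-temperature FRET substrate step and fluorescence reading.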

[4] = qHTS assay to identify small molecule agonists of the farnesoid-X-receptor (FXR) signaling pathway - cell viability counter screen (AID 743218); also: nearly all actives have a fitted effect of over 45% in size
Procedure, shortened: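 Cells were seeded, left 5 h at 37 C and 5% CO2, then dosed with compound in DMSO for 16 h. After the beta-lactamase FRET read, CellTiter-Glo was added and luminescence measured 30 min later.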

[5] = qHTS assay to identify small molecule antagonists of the farnesoid-X-receptor (FXR) signaling pathway - cell viability counter screen (AID 743221; active = well fitted cell-killing curve with a large enough effect in the repeat runs, not every such curve was filed as active; also: nearly all actives have a fitted effect of over 50% in size)
Procedure, shortened: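 CellTiter-Glo, 30 min RT, luminescence; same wells as the LiveBLAzer FRET read. Cells: FXR-UAS-bla HEK 293T. Treatment: compound with chenodeoxycholic acid 50 uM final, 16 h at 37 C.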

[6] = qHTS assay to identify small molecule agonists of the vitamin D receptor (VDR) signaling pathway - cell viability counter screen (AID 743224); also: series mostly up to about 63 µM; nearly all actives have a fitted effect of over 50% in size
Procedure, shortened: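 Cells: VDR-bla, 2,000/well, settled 4 h. Treatment: compounds in DMSO, 16 h, 37C/5% CO2. Readout: CellTiter-Glo luminescence after 30 min RT.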

[7] = target: Vitamin D3 receptor (Homo sapiens) (UniProt P11473); assay: qHTS assay to identify small molecule antagonists of the vitamin D receptor (VDR) signaling pathway (AID 743223; active = well fitted inhibition curve with a large enough effect in the signal ratio in the repeat runs, not every such curve was filed as active; the % refers to the signal ratio)
Sequence of Vitamin D3 receptor (Homo sapiens) (P11473 whole entry, looked up): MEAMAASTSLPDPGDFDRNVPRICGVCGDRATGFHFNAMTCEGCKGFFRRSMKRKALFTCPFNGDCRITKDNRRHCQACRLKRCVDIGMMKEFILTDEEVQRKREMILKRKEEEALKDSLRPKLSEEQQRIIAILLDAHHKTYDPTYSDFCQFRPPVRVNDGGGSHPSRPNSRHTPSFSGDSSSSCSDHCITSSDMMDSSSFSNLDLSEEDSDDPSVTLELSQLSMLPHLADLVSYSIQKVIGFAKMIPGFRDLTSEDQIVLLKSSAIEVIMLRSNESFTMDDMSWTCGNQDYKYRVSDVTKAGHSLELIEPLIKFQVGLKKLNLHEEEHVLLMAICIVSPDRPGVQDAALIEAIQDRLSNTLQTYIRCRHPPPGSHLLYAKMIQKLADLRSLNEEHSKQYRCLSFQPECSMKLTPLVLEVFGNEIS
Procedure, shortened: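 After VDR-bla cells are plated and left 4 h at 37C, DMSO-dissolved compounds and 3 nM (final) calcitriol agonist are added. Incubation continues 16 h at 37C; FRET beta-lactamase substrate then develops 2 h at room temperature.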

[8] = target: Bile acid receptor (Homo sapiens) (UniProt Q96RI1); assay: qHTS assay to identify small molecule antagonists of the farnesoid-X-receptor (FXR) signaling pathway (AID 743217; active = well fitted inhibition curve with a large enough effect in the signal ratio in the repeat runs, not every such curve was filed as active; the % refers to the signal ratio)
Sequence of Bile acid receptor (Homo sapiens) (Q96RI1 whole entry, looked up): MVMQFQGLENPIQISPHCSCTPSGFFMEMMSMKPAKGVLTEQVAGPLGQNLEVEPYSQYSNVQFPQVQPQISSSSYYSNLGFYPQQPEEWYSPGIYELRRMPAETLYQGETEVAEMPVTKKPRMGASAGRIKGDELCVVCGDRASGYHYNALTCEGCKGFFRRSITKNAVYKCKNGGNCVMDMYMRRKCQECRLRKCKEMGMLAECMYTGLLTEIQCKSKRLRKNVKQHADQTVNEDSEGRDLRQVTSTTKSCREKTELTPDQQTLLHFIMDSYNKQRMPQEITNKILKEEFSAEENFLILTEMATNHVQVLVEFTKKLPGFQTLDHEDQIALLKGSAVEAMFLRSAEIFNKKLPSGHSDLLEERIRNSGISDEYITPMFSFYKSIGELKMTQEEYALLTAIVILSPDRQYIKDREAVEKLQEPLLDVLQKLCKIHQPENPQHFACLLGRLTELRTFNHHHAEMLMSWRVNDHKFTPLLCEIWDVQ
Procedure, shortened: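 Cells carrying a UAS-driven beta-lactamase reporter (GeneBLAzer FXR-UAS-bla HEK 293T) were plated and rested 5 h at 37 °C. Compounds in DMSO were added alongside chenodeoxycholic acid agonist at 50 uM final and left 16 h at 37 °C before FRET substrate readout.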

[9] = target: Bile acid receptor (Homo sapiens) (UniProt Q96RI1); assay: qHTS assay to identify small molecule agonists of the farnesoid-X-receptor (FXR) signaling pathway (AID 743220; active = well fitted activation curve with a large enough effect in the signal ratio in the repeat runs, not every such curve was filed as active; the % refers to the signal ratio)
Procedure, shortened: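 FXR-UAS-bla HEK 293T cells carrying a UAS-driven beta-lactamase reporter were plated for 5 h at 37C/5% CO2, then exposed to DMSO-dissolved Tox21 10K compounds for 16 h at 37C. A LiveBLAzer B/G FRET substrate was loaded for 2 h at room temperature before fluorescence reading.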

[10] = target: Vitamin D3 receptor (Homo sapiens) (UniProt P11473); assay: qHTS assay to identify small molecule agonists of the vitamin D receptor (VDR) signaling pathway (AID 743222; calls by dose curve)
Procedure, shortened: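 Cells carrying a VDR-driven beta-lactamase reporter are seeded at 2,000 per well and rested 4 h. Compounds in DMSO are added for 16 h at 37C, and FRET substrate fluorescence is measured after 2 h at room temperature.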
% is scaled to controls: 0 for no effect and ±100 for the full control effect.

O=C(O)c1ccccc1C(=O)O
inactive: Potency [1] | outcome [2] | outcome [3] | outcome [4] | outcome [5] | outcome [6]

Brc1ccc(Br)c(Br)c1
inactive: outcome [2] | outcome [4] | outcome [5] | outcome [7] | outcome [6]

CC(C)=CCl
inactive: Potency [1] | outcome [2] | outcome [8] | outcome [4] | outcome [9] | outcome [5] | outcome [7] | outcome [6]

COc1ccc(OC)cc1
inactive: Potency [1] | outcome [2] | outcome [3] | outcome [4] | outcome [5] | outcome [7] | outcome [6]

O=C(O)/C=C/C(=O)O
inactive: Potency [1] | outcome [2] | outcome [3] | outcome [4] | outcome [5] | outcome [7] | outcome [6]

O=C(O)Cn1c(=O)n(Cc2ccc(Br)cc2F)c(=O)c2ccc(Cl)cc21
inactive: outcome [2] | outcome [8] | outcome [4] | outcome [9] | outcome [5]

O=C(O)c1ccc(C(=O)O)c(C(=O)O)c1
inactive: Potency [1] | outcome [2] | outcome [3] | outcome [4] | outcome [5] | outcome [6]

OCc1ccccc1
inactive: outcome [2] | outcome [4] | outcome [5] | outcome [7]

CC(O)CC(C)(C)O (configuration not stated)
inactive: outcome [2] | outcome [4] | outcome [5] | outcome [7] | outcome [6]

CC(=O)OCCOC(C)=O
inactive: outcome [2] | outcome [4] | outcome [5] | outcome [10] | outcome [7]

O=C(O)c1ccc(S(=O)(=O)N(Cl)Cl)cc1
inactive: outcome [2] | outcome [8] | outcome [4] | outcome [9] | outcome [5] | outcome [10] | outcome [7] | outcome [6]

CN/C(=C\[N+](=O)[O-])NCCSCc1csc(CN(C)C)n1
inactive: Potency [1] | outcome [2] | outcome [3] | outcome [4] | outcome [5] | outcome [6]

C=C(C)[C@H]1CC=C(C)C(=O)C1
inactive: outcome [2] | outcome [4] | outcome [5] | outcome [7] | outcome [6]

C=CC(=O)OCCC(=O)O
inactive: outcome [2] | outcome [4] | outcome [5] | outcome [10] | outcome [7] | outcome [6]

O=C1CCCC1
inactive: outcome [2] | outcome [4] | outcome [5] | outcome [7]

Nc1nc(N)nc(-c2ccccc2)n1
inactive: Potency [1] | outcome [2] | outcome [3] | outcome [4] | outcome [5] | outcome [6]

CCCCCCCCCCO
inactive: outcome [2] | outcome [8] | outcome [4] | outcome [9] | outcome [5] | outcome [10] | outcome [6]

c1ccc2c(c1)Cc1ccccc1-2
inactive: outcome [2] | outcome [8] | outcome [4] | outcome [9] | outcome [5] | outcome [10] | outcome [7] | outcome [6]

CC1(C)OC[C@@H]2O[C@@]3(C(=O)O)OC(C)(C)O[C@H]3[C@@H]2O1
inactive: outcome [2] | outcome [4] | outcome [5] | outcome [10] | outcome [7] | outcome [6]

O=S(=O)(O)c1ccccc1
inactive: outcome [2] | outcome [8] | outcome [4] | outcome [9] | outcome [5] | outcome [10] | outcome [6]

CCO[Si](CCC#N)(OCC)OCC
inactive: outcome [2] | outcome [8] | outcome [4] | outcome [9] | outcome [5]

CCCCCCCCCCN
inactive: Potency [1] | outcome [2] | outcome [3] | outcome [4] | outcome [5] | outcome [6]

CCc1ccccc1CC
inactive: viability change, negative = cytotoxic [2] -6.24% [at 13.7 µM] | viability change, negative = cytotoxic [4] 18.7% [at 13.2 µM] | outcome [5] | outcome [6]

C=CCc1ccc(OC)c(OC)c1
inactive: Potency [1] | outcome [2] | outcome [8] | outcome [4] | outcome [9] | outcome [5] | outcome [10] | outcome [6]

CN1C(=O)CC[C@H]1c1cccnc1
inactive: outcome [2] | outcome [4] | outcome [5] | outcome [6]

CC(C)(C#N)c1cc(Cn2cncn2)cc(C(C)(C)C#N)c1
inactive: outcome [2] | outcome [8] | outcome [4] | outcome [9] | outcome [5] | outcome [7] | outcome [6]

CCCCCCCC=O
inactive: outcome [2] | outcome [4] | outcome [5] | outcome [7] | outcome [6]

CC1(C)S[C@@H]2[C@H](NC(=O)COc3ccccc3)C(=O)N2[C@H]1C(=O)O
inactive: Potency [1] | outcome [2] | outcome [3] | outcome [4] | outcome [5] | outcome [6]

CCOC(=O)c1ccc(N)cc1
inactive: outcome [2] | outcome [8] | outcome [4] | outcome [9] | outcome [5] | outcome [10] | outcome [7] | outcome [6]

CCOCCOCCOCCO
inactive: outcome [2] | outcome [8] | outcome [4] | outcome [9] | outcome [5] | outcome [10] | outcome [7] | outcome [6]
